PubChem BioAssay (Tox21)
Records with an inconclusive call do not appear. Unmarked numbers belong to inactive results. Calls come from the whole dose curve; as a rule, active = well fitted cell-killing curve with a large enough effect in the repeat runs; inconclusive = weak or mixed curves, or effect the other way; inactive = flat fitted curve, though single readings scatter.
% is set by controls: 0 for no effect and ±100 for the full control effect.

Assay: qHTS assay to identify small molecule antagonists of the retinoid acid receptor (RAR) signaling pathway - cell viability counter screen (AID 1159551); note: nearly all actives have a fitted effect of over 35% in size
Settings: C3RL4 cells viability, ATP luminescence (CellTiter-Glo), 6 h; series mostly up to 92.4 µM; activity change, negative = cytotoxicity: at the top concentration
Excerpt: U.S. Tox21 Program National Center for Advancing Translational Sciences [NCATS] NIH Chemical Genomics Center [NCGC] U.S. Environmental Protection Agency [EPA] National Institutes of Environmental Health Sciences [NIEHS] National Toxicology Program [NTP] U.S. Food and Drug Administration [FDA] Tox21 Assay Overview: All-trans Retinoic acid (atRA) is the potent natural metabolite of retinol and plays an important role in normal embryonic development and maintenance of cellular phenotype in adult animals. atRA is the activating ligand for the retinoic acid receptors (RARs) which form heterodimers with retinoid X receptors (RXRs) on the retinoic acid response element (RARE). Through activation of the RAR/RXRs nuclear receptors, atRA regulates the transcription of a large number of protein-coding genes and regulatory RNAs. Intracellular levels of atRA are controlled by the retinol signaling pathway (RSP) that regulates the biosynthesis and catabolism of atRA to maintain physiological levels. Chemicals that interfere with the RSP can cause abnormal intracellular levels of atRA and therefore are potential developmental toxicants. To assess compounds for the potential adverse effect on embryonic development through interfering with retinol signaling, a cell-based RARE luciferase reporter gene assay was used. C3RL4 cell line (OARSA/CFSAN/FDA, Laurel, MD) was used to screen Tox21 10K compound library for identifying inhibitors of the RSP. Also cytotoxicity was assessed by determining the viability of cells based on the quantitation of ATP.
Tox21 Assay Protocol Summary: C3RL4 cells were seeded at 1,000/well in 4 uL of assay medium into white solid 1,536-well tissue culture plates (Greiner Bio-One North America Inc. Monroe, NC) using a Multidrop Combi (Thermo Scientific, Waltham, MA) dispenser. After incubation at 37 C and 5% CO2 for an overnight, 23 nL of compounds dissolved in DMSO, positive control or DMSO only were transferred by a Pintool station (Kalypsys, San Diego, CA). One ul of 1 uM (final concentration) of Retinol was added right after the compound addition by using a Flying Reagent Dispenser (FRD) (Aurora Discovery, San Diego, CA). After 6 hr incubation at 37 C and 5% CO2, 5 uL of CellTiter-Glo reagent (Promega Corporation, Madison, WI) was added to each assay plate using an FRD. Luminescence was quantified on a ViewLux plate reader (PerkinElmer, Waltham, MA) after 30 min incubation at room temperature.
With `CN(C)c1ccc(C(c2ccccc2)c2ccc(N(C)C)cc2)cc1` the “activity change, negative = cytotoxicity” value was 1.8%. For `O=C1[C@H]2CCCC[C@H]2C(=O)N1CCCCN1CCN(c2nsc3ccccc23)CC1`, the “activity change, negative = cytotoxicity” value was 1.18% [at 42.5 µM]. With `C[C@H](CCC(=O)O)[C@H]1CC[C@H]2[C@@H]3CC[C@@H]4C[C@H](O)CC[C@]4(C)[C@H]3C[C@H](O)[C@]12C` the “activity change, negative = cytotoxicity” value was -0.688%. For `Cc1cccc(C)c1NC(=O)CN(CC(=O)O)CC(=O)O`, the “activity change, negative = cytotoxicity” value was 3.49% [at 42.5 µM]. For `O=[N+]([O-])c1cccc(S(=O)(=O)O)c1`, the “activity change, negative = cytotoxicity” value was -1.83%. With `CC1OC(=O)C(C)OC1=O` (stereo not given) the “activity change, negative = cytotoxicity” value was -0.427%. In the case of `COC(C)(C)CCO`, the “activity change, negative = cytotoxicity” value is reported as 3.47%. For `CC1=CC[C@H](C(C)C)C=C1`, the “activity change, negative = cytotoxicity” value was -0.62%. With `CNC(=O)CN(CCN(CCN(CC(=O)[O-])CC(=O)NC)CC(=O)[O-])CC(=O)[O-].O.[Gd+3]` the “activity change, negative = cytotoxicity” value was 1.23% [at 42.5 µM]. With `C1CCCNCCC1` the “activity change, negative = cytotoxicity” value was -0.434%. With `CCCCCCCCCCCCCCOS(=O)(=O)O` the “activity change, negative = cytotoxicity” value was -3.39%. For `O=CC1CC=CCC1` (stereo not given), the “activity change, negative = cytotoxicity” value was -0.102%. With `O=C(c1ccc(F)cc1)C1CCN(CCn2c(=S)[nH]c3ccccc3c2=O)CC1` the “activity change, negative = cytotoxicity” value was -1.02% [at 42.5 µM]. With `C=C1C(=C/C=C2\CCC[C@]3(C)[C@@H]([C@H](C)/C=C/[C@@H](O)C4CC4)CC[C@@H]23)C[C@@H](O)C[C@@H]1O` the “activity change, negative = cytotoxicity” value was 3.72% [at 42.5 µM]. For `CCCCCCCCCCO[C@@H]1O[C@H](CO)[C@@H](O)[C@H](O)[C@H]1O`, the “activity change, negative = cytotoxicity” value was -1.06%. With `CC1=CCCC(C)(C)C12CCC(C)O2` (stereo not given) the “activity change, negative = cytotoxicity” value was -0.197%. For `C=CCOc1ccccc1OCC(O)CNC(C)C` (stereo not given), the “activity change, negative = cytotoxicity” value was 2.3% [at 42.5 µM]. In the case of `NCC(=O)CCC(=O)O`, the “activity change, negative = cytotoxicity” value is reported as -3.51% [at 42.5 µM]. In the case of `CCCCC/C=C\C/C=C\CCCCCCCC(=O)NC(C)c1ccccc1` (stereo not given), the “activity change, negative = cytotoxicity” value is reported as 0.834% [at 42.5 µM]. For `Clc1ccc(Cn2c(CN3CCCC3)nc3ccccc32)cc1`, the “activity change, negative = cytotoxicity” value was 1.76% [at 42.5 µM]. With `CCN(CC)CCNc1ccc(CNC=O)c2sc3ccc(OC)cc3c(=O)c12` the “activity change, negative = cytotoxicity” value was -0.277%. For `COc1ccc(C(=O)N2CCN(CC(=O)N3CCOCC3)CC2)cc1`, the “activity change, negative = cytotoxicity” value was 3.61% [at 42.5 µM]. For `CCOC(=O)C(=O)CCc1ccccc1`, the “activity change, negative = cytotoxicity” value was 1.5% [at 42.5 µM]. With `CC(C)OC(=O)C(C)N(C(=O)c1ccccc1)c1ccc(F)c(Cl)c1` (stereo not given) the “activity change, negative = cytotoxicity” value was -3.33%. For `C=C1[C@H]2CC[C@@H]3[C@H]2C(C)(C)CCC[C@]13C`, the “activity change, negative = cytotoxicity” value was -0.537%. In the case of `ClCCOCCOCCCl`, the “activity change, negative = cytotoxicity” value is reported as -0.94%. With `CN(C)CCN(Cc1ccsc1)c1ccccn1` the “activity change, negative = cytotoxicity” value was 0.423% [at 42.5 µM]. In the case of `COS(=O)(=O)C(F)(F)F`, the “activity change, negative = cytotoxicity” value is reported as 0.599%. For `NC(N)=NCCC[C@H](N)C(=O)O`, the activity change, negative = cytotoxicity was -0.0145% [at 8.39 µM]. With `O=[N+]([O-])c1ccc2[nH]ncc2c1` the “activity change, negative = cytotoxicity” value was 1.93%. With `CCOC(=O)COC(=O)c1cc(Oc2ccc(C(F)(F)F)cc2Cl)ccc1[N+](=O)[O-]` the “activity change, negative = cytotoxicity” value was -4.78%. In the case of `CCOc1ccc(O)cc1`, the “activity change, negative = cytotoxicity” value is reported as 2.42%. For `CCCC(=O)Nc1ccc(O)c(C(C)=O)c1`, the “activity change, negative = cytotoxicity” value was 2.28% [at 42.5 µM]. With `CN1CCC(N(Cc2cccs2)c2ccccc2)CC1` the “activity change, negative = cytotoxicity” value was -6.17% [at 42.5 µM]. For `CCCCc1nc2cccnc2n1Cc1ccc(-c2ccccc2-c2nnn[nH]2)cc1`, the “activity change, negative = cytotoxicity” value was 3.36%. For `C/C=C/C=C/CO`, the “activity change, negative = cytotoxicity” value was -0.268%. With `COC(=O)c1ccc(I)cc1S(=O)(=O)NC(=O)Nc1nc(C)nc(OC)n1` the “activity change, negative = cytotoxicity” value was 0.621%. With `CCOc1ccc(N)c([N+](=O)[O-])c1` the “activity change, negative = cytotoxicity” value was 0.0074%. In the case of `CC(C)(C)Cl`, the “activity change, negative = cytotoxicity” value is reported as 5.45%. With `c1ccc(CNCCNCc2ccccc2)cc1` the “activity change, negative = cytotoxicity” value was -0.608% [at 42.5 µM].
